# PubChem BioAssay AID2501 (Southern Research Specialized Biocontainment Screening …, 2010)
# Hit rate of the full screen: of about 2,200 compounds, about 1,200 (55%) were called active. No cut-off is given here; in the data, nearly all actives have IC50 up to about 92 µM. So high a share suggests a set chosen from earlier hits. The list shows a part of the results.
# Assay: counter assay for TAg ATPase ADP read-out – biochemical, ADP-Hunter, fluorescence, counter-screen (AID 2501);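 note: purified T antigen ATPase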
# Conditions: series mostly up to 100 µM
row,SMILES,IC50
1,COc1cc(/C=N/NC(=O)c2c(-c3ccccc3)noc2C)ccc1O,4.78 µM (active)
2,C#CCOCCOCCOCCNc1nc(N2CCN(C(=O)CCCCCCCCCCNC(=O)[C@H]([C@@H](C)CC)n3cc(CCCCN=C(N)N)nn3)CC2)nc(N2CCN(C(=O)CCCCCCCCCCNC(=O)[C@H](CCCCN)n3cc(C[C@@H](C)CC)nn3)CC2)n1,inactive
3,C/C(CCc1ccccc1)=N\NC(=S)NCCc1ccccc1,inactive
4,N#CC1=C2SCN(Cc3ccccc3)CN2C(=O)CC1c1cccs1 (stereo unspecified),inactive
5,CCCCn1c(=O)c2ccccc2n2c(=S)[nH]nc12,11.3 µM (active)
6,CCN(CC)c1ccc(NC(=O)C2CC(=O)N(Cc3ccccc3)C2)cc1 (stereo unspecified),5.88 µM (active)
7,Cc1ccc(C(C)NC(=S)NCc2ccc(F)cc2)cc1C (stereo unspecified),33.9 µM (active)
8,O=C(Cn1c(=O)n(Cc2ccco2)c(=O)c2c3c(sc21)CCCCC3)Nc1ccccc1,inactive
9,N#Cc1c(Nc2ccccc2Cl)s[nH]c1=O,inactive
10,COc1cc(Cn2nnc3ccccc32)ccc1O,3.65 µM (active)
11,OC1CCN(C(=S)Nc2ccc(Nc3ccccc3)cc2)CC1,2.9 µM (active)
12,COc1ccc(S(=O)(=O)N2CCN(CC(=O)Nc3cccc(OC)c3)CC2)cc1,inactive
13,CCOC(=O)NC(=O)C(=CNc1cccc(C)c1)C(=O)NC(=O)OCC,inactive
14,COc1ccc(CC(=O)N/N=C(\C)CC(=O)Nc2ccc(N(C)C)cc2)cc1OC,3.9 µM (active)
15,Cc1nc2sc(C(c3ccco3)N3CCC(C)CC3)c(O)n2n1 (stereo unspecified),inactive
16,COc1cc(/C=N/NC(=O)c2ccc3c(c2)OCCO3)cc(Cl)c1O,6.64 µM (active)
17,COC1=C/C(=C/c2c(N)n3nc(CC(=O)N4CCCCC4)sc3nc2=O)C=CC1=O,7.89 µM (active)
18,O=C(O)c1cc(Nc2cc(Cl)c3nonc3c2[N+](=O)[O-])ccc1O,inactive
19,CNS(=O)(=O)c1cc(NC(=O)CCCNC(=O)c2ccc(Cl)cc2)ccc1C,inactive
20,CNc1n[nH]c(=S)s1,92.7 µM (active)
21,O=C(Nc1nc(-c2ccco2)c(-c2ccco2)s1)c1cnccn1,inactive
22,CCn1c(SCC(=O)N/N=C/c2ccc(O)c(OC)c2)nc2ccccc21,6.63 µM (active)

row,SMILES,IC50
1,Cc1cc(F)ccc1S(=O)(=O)N(C(=O)c1ccncc1)c1ccc(OC(=O)c2ccncc2)cc1,48.3 µM (active)
2,O=C(NC(=S)Nc1ccc(O)cc1)c1ccccc1Cl,2.31 µM (active)
3,Nc1nc2ccc(O)cc2s1,2.36 µM (active)
4,C=C1C(=O)O[C@@H]2[C@H]3O[C@]3(C)CC/C=C(\C)CC[C@@H]12,inactive
5,COc1ccc(NC2CCCN(C(=O)c3c(C)noc3C)C2)cc1 (stereo unspecified),6.38 µM (active)
6,Cc1ccc(NC(=O)COc2ccc(/C(N)=N/O)cc2)cc1C,29.6 µM (active)
7,CN(C)c1ccc(/C=C/c2cc[n+]([O-])cc2)cc1,5.15 µM (active)
8,Cc1ccccc1Nc1c(-c2ccccn2)nc2ccccn12,10.9 µM (active)
9,O=S(=O)(c1cccs1)N1CCN(c2ccc(O)cc2)CC1,5.21 µM (active)
10,COc1cc(/C=N/NC(=O)c2cccc(S(=O)(=O)N3CCCC3)c2)ccc1O,4.27 µM (active)
11,O=C(O)CCC1c2cc3c4cc2OC2Oc5cc6c(cc51)C(CCC(=O)O)c1cc5c7cc1OC(O6)c1cc6cc(c1)Oc1cc(cc(C(=O)O)c1)Oc1cc8cc(c1)C(Oc1cc(c(cc1C5CCC(=O)O)C3CCC(=O)O)OC(O4)c1cc(cc(c1)Oc1cc(cc(C(=O)O)c1)O8)Oc1cc(cc(C(=O)O)c1)Oc1cc(cc2c1)Oc1cc(cc(C(=O)O)c1)O6)O7 (stereo unspecified),inactive
12,Cn1c(SCC(=O)c2ccc(O)c(O)c2)nnc1-c1cccs1,15.9 µM (active)
13,COc1ccc(S(=O)(=O)Nc2c(O)ccc3ccccc23)cc1OC,54.9 µM (active)
14,CC(C)C(=O)c1ccc(O)c(O)c1,1.71 µM (active)
15,O=C(NC(=O)c1cnccc1C(F)(F)F)Nc1ccccc1,inactive
16,CN=c1scc(C)n1/N=C/c1cc(Br)c(O)c(OC)c1,5.68 µM (active)
17,Cc1ccc(CNC(=O)/C=C/c2ccc(S(=O)(=O)NCc3ccco3)cc2)cc1,inactive
18,Nc1cc(C(=O)O)ccc1Nc1ccccc1,5.63 µM (active)
19,Cc1ccc(C(C(=O)NCc2ccc(F)cc2)N(CCCO)C(=O)C2COc3ccccc3O2)o1 (stereo unspecified),inactive
20,CCOC(=O)C1(C)C=C(Nc2ccc(O)cc2)C(=O)N1c1ccc(O)cc1 (stereo unspecified),2.33 µM (active)
21,O=C(O)CN1C(=O)/C(=C\C(Br)=C\c2ccccc2)SC1=S,inactive
22,Cc1nn(-c2ccc(Cl)cc2)c2[nH]c(=O)c(CNCc3ccc4c(c3)OCO4)cc12,inactive

row,SMILES,IC50
1,CCCSC1=N/C(=C\C=C\c2ccco2)C(=O)S1,inactive
2,Cc1cc(C)n(CCc2nc(-c3ccco3)cs2)n1,inactive
3,COc1cc(/C=C/C(=O)OCC(=O)N2CC(=O)Nc3ccccc32)ccc1O,6.1 µM (active)
4,O=C(c1cc(F)ccc1F)C1CCCN(C(=O)c2ccc(F)cc2Cl)C1 (stereo unspecified),inactive
5,COc1cc(/C=N/NC(=O)c2ccc3nc[nH]c3c2)ccc1O,5.28 µM (active)
6,CCOC(=O)C[n+]1c(C)sc2ccc(OC)cc21,inactive
7,CC(C(=O)Nc1ccccc1Cl)N(c1ccccc1)S(C)(=O)=O (stereo unspecified),inactive
8,C=CC(=O)Oc1ccc(N2Cc3ccccc3C2=O)cc1,8.19 µM (active)
9,O=c1oc2cc(O)ccc2s1,11.8 µM (active)
10,C/C(CC(=O)Nc1ccc(N(C)C)cc1)=N\NC(=O)c1ccc(Cl)cc1Cl,3.99 µM (active)
11,COCc1ccc(C(=O)N2CCCC(CCC(=O)NCc3ccccc3F)C2)o1 (stereo unspecified),inactive
12,CCOc1cc(/C=C2/NC(=O)N(CC(=O)OC)C2=O)ccc1O,5.19 µM (active)
13,O=C(CCSc1ccc(Cl)cc1)N1CCN(c2ccc(O)cc2)CC1,7.46 µM (active)
14,Cc1cccc(C(=O)Nc2ccc(C(=O)N/N=C/c3ccc4c(c3)OCO4)cc2)c1,inactive
15,Cc1nnc(SCC(=O)Nc2ccc(N(C)C)cc2)n(N)c1=O,5.56 µM (active)
16,Clc1ccccc1CSc1nnc(-c2ccco2)c(-c2ccco2)n1,inactive
17,COc1ccccc1NC(=O)c1c(NC(=O)CCC(=O)O)sc2c1CCCCC2,inactive
18,COc1ccccc1CN(C(=O)CNC(=O)c1ccco1)C(C(=O)NCC1CCCO1)c1ccc(OC)c(OC)c1 (stereo unspecified),inactive
19,C/C(CC(=O)Nc1ccc(N(C)C)cc1)=N\NC(=O)c1cnccn1,3.36 µM (active)
20,Nn1c(SCC(=O)NC(=O)Nc2ccc3c(c2)OCCO3)nnc1C1CC1,inactive
21,Cc1ccc(NC(=O)C(CC(C)C)NC(N)=O)cc1Cl (stereo unspecified),inactive
22,COc1ccccc1-n1cc(CN2CCN(C3CCCCC3)C(CCO)C2)cn1 (stereo unspecified),inactive

row,SMILES,IC50
1,Oc1ccc2ccccc2c1N=Nc1ccccc1F,7.8 µM (active)
2,COc1cc(/C=N/N2C(=O)CSC2=S)cc(Br)c1O,13.3 µM (active)
3,Cc1cc(OCC(=O)N2CCN(c3ccc(F)cc3)CC2)c2c(C)cc(=O)oc2c1,inactive
4,O=C(c1cccc(F)c1)N1CCC(N2CCOCC2)CC1,inactive
5,COc1ccc(/C=N\NC(=O)c2ccc(=O)[nH]n2)cc1O,3.12 µM (active)
6,CN1c2ccc(C=O)c3c(C=O)ccc(c23)N(C)C1(C)C,17.5 µM (active)
7,CC1=C(C(=O)OCC(C)C)C(c2cccs2)NC(=S)N1 (stereo unspecified),inactive
8,COc1cc(/C=N\NC(=O)c2c(C)nc3cc(C)ccn23)ccc1O,4.52 µM (active)
9,O=C(O)CC(C(=O)O)N1C(=O)/C(=C/C=C/c2ccco2)SC1=S (stereo unspecified),inactive
10,CCOc1ccccc1N1CSC2=C(C#N)C(c3c(OC)ccc4ccccc34)CC(=O)N2C1 (stereo unspecified),81.2 µM (active)
11,Oc1ccc(/C=N/Nc2ncnc3c2ncn3Cc2ccccc2)cc1O,10.1 µM (active)
12,O=C(CCS(=O)(=O)c1ccc(Cl)cc1)Oc1ccc2c(c1)OCO2,78 µM (active)
13,CN(C)c1ccc(NS(=O)(=O)c2cc3c4c(c2)CC(=O)N4CCC3)cc1,1.83 µM (active)
14,CC(=O)N1CCN(c2ccc(NCc3cccc4ccccc34)cc2)CC1,4.52 µM (active)
15,O=C(CCN1C(=O)/C(=C\c2ccco2)SC1=S)Nc1ccc(C(=O)O)c(O)c1,inactive
16,CCOc1cc(/C=C/c2cc(C(F)(F)F)[nH]c(=O)n2)ccc1O,6.98 µM (active)
17,COc1cc(/C=C2\C(C)=C(C#N)c3nc(N)c(C#N)c(C)c32)ccc1OCC(=O)O,inactive
18,Cc1cccc(/C=N/n2c(-c3ccncc3)n[nH]c2=S)c1,88.6 µM (active)
19,Cc1ccc(C)n1-c1cccc(C(=O)O)c1,inactive
20,O=C(CCC(=O)N1CCN(c2ccc(O)cc2)CC1)c1cccs1,2.87 µM (active)
21,O=C(NCc1ccco1)C1CC(=O)N(c2ccc(O)cc2)C1 (stereo unspecified),6.48 µM (active)
22,CCN(CC)c1ccc(NC(=S)NC(=O)C2CCC2)cc1,7.07 µM (active)

row,SMILES,IC50
1,COc1ccc2c(c1OC)C(=O)N(c1ccc(O)cc1)C2,2.39 µM (active)
2,Cc1ccc(S(=O)(=O)Cc2cc(F)c([N+](=O)[O-])cc2[N+](=O)[O-])cc1,inactive
3,COc1ccc(OC)c(C2C(C(=O)c3ccc(C)o3)=C(O)C(=O)N2CCN2CCOCC2)c1 (stereo unspecified),inactive
4,COc1cc(/C=N/NC(=S)Nc2cccc(C(=O)O)c2)ccc1O,2.66 µM (active)
5,NC(=O)c1ccsc1NC(=O)C1CCN(S(=O)(=O)c2cccs2)CC1,inactive
6,CC1=NN(c2nc(-c3ccccc3)cs2)C(=O)C1,56 µM (active)
7,COc1ccc(CCN(C)Cc2nc(Cc3ccc(OC)c(OC)c3)no2)cc1OC,inactive
8,Nc1c(-c2ccccc2)c(CN2CCOCC2)nn1-c1ccc(F)cc1,inactive
9,O=C(Nc1ccc(S(=O)(=O)N2CCCC2)cc1)N1c2ccccc2Sc2ccccc21,inactive
10,Cc1ccc(S(=O)(=O)N2CCCOC2CNC(=O)C(=O)NCCc2c[nH]c3ccccc23)cc1 (stereo unspecified),inactive
11,CCN(CC)CCCCN1c2ccccc2Sc2ccccc21,6.81 µM (active)
12,c1ccc(-c2cccc(-c3ccccn3)n2)nc1,inactive
13,CN(C)C(=S)Nc1ccc(N2CCOCC2)cc1,2.52 µM (active)
14,C/C(=N/NS(=O)(=O)c1cccc([N+](=O)[O-])c1)c1c[nH]c2ccccc12,9.39 µM (active)
15,O=c1cc2oc3cc(O)c(O)cc3c(-c3ccccc3[N+](=O)[O-])c-2cc1O,7.23 µM (active)
16,O=c1[nH]c2ccccc2n2c(-c3ccccc3)nnc12,inactive
17,COc1cccc(CN2CCNC(=O)C2CC(=O)NCc2cn3ccccc3n2)c1OC (stereo unspecified),inactive
18,Oc1ccc(N=Cc2ccc(O)c(O)c2)cc1,2.65 µM (active)
